Lassa entry inh – Lassa virus entry inhibition; Lassa virus pseudotype entry inhibition, cell reporter; Potency, µM (doses to about 37.9 µM), without a hit: at the highest dose activity change, negative = inhibition, actives largely listed as inhibitors; 300,000 tested, 1.2% active; calls by dose curve; tested in HEK293 cells; note: potency is the fitted concentration of half-maximal effect; nearly all actives have a fitted effect of over 50% in size
Marburg entry inh – inhibitors of Marburg virus binding or cell entry; Marburg virus pseudotyped entry inhibition, cell reporter; Potency, µM (titrated, usually from 37.8 µM), inactives show at the top dose activity change, negative = inhibition, actives largely listed as inhibitors; 300,000 tested, 1.8% active; AID 540276; calls by dose curve; tested in HEK293 cells; note: potency is the fitted concentration of half-maximal effect
VACV Venus inh – inhibitors of vaccinia virus (Venus reporter); 330,000 tested, 0.46% active; Vaccinia virus Venus reporter expression, fluorescence; Potency, µM (doses to about 36.5 µM), for the others: at the highest dose activity change, negative = inhibition, most hits filed as inhibitors; AID 720580; calls by dose curve; tested in A549 cells; note: potency is the fitted concentration of half-maximal effect; nearly all actives have a fitted effect of over 30% in size
VACV mCherry inh – vaccinia inhibition (mCherry reporter) | Vaccinia virus mCherry reporter infection, fluorescence | Potency, µM (titrated, usually from 36.5 µM), for inactives: at the top dose activity change, negative = inhibition, usual class: inhibitors | 310,000 tested, 0.63% active | AID 720579; calls by dose curve; tested in A549 cells; note: potency is the fitted concentration of half-maximal effect; nearly all actives have a fitted effect of over 35% in size
FMDV antiviral – blocks foot and mouth disease virus; FMDV antiviral cell-based qHTS; 410,000 tested, 1.2% active; Potency, µM (doses to about 57.9 µM), for the others: at the top dose activity change, negative = inhibition, actives largely listed as inhibitors; AID 1159524; calls by dose curve; tested in HEK293T cells; note: read-out not given here; potency is the fitted concentration of half-maximal effect; nearly all actives have a fitted effect of over 45% in size
HCMV inh – human cytomegalovirus inhibition; HFF cells, HCMV-luciferase reporter, 72 h; active compounds read low; activity change, negative = inhibition, % at 57.5 µM; 410,000 tested, 4.5% active; AID 1259415; in the data active = activity change below about -60%; inconclusive = no clear call, values can overlap the other calls; inactive = above about -39%
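Compounds were evaluated in HFFs infected with an HCMV luciferase reporter virus (MOI 1 PFU/cell). Luciferase in lysates collected 72 h post infection served as the replication measure.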
Starred values were filed as active, the others as inactive; i = inactive; ? = inconclusive; nt = no result given; [ ] = another dose, or the depositor's remark. A selection: hits, their analogues and other compounds. The true share with any hit is near 6.5%. % is set by controls: 0 for no effect and ±100 for the full control effect.

SMILES	Lassa entry inh	Marburg entry inh	VACV Venus inh	VACV mCherry inh	FMDV antiviral	HCMV inh
CN(CCc1ccccc1)C(=O)c1ccc(NC(=O)Cc2ccc(NC(=O)C3CCN(C(=O)C4CCCC4)CC3)cc2)cc1	nt	nt	?	?	?	-71*
Cc1ccc(-n2c(SCC(=O)N3CCCc4ccccc43)nnc2-c2cccnc2)c(C)c1	8%	-17%	-7%	i	-19%	?
O=C(c1cc2ccccn2n1)N1CCN(c2cccc(C(F)(F)F)c2)CC1	-5%	0%	nt	nt	?	-68*
CCOc1ccccc1Nc1nnc(-c2cc3cc(Cl)ccc3oc2=O)s1	7%[46.1 µM]	nt	?	?	-5%	8
COC(=O)[C@@H]1C[C@@]2(O)[C@H](O)[C@H](O)[C@H](O)C[C@H]2N1Cc1cc(OC)cc(OC)c1	nt	nt	10%	-2%	2%	8
CCOc1ccc2nc(SCC(=O)NC3CCCCC3)[nH]c2c1	1%[46.1 µM]	10µM*	-5%	-8%	17%	?
COc1ccc2cc(/C=C3\SC(=S)NC3=O)c(N3CCOCC3)nc2c1	?	11µM*	-11%	-3%	28µM*	-88*
CN(C)CCCN(C(=O)c1ccc(S(=O)(=O)N2CCc3ccccc3C2)cc1)c1nc2ccc(F)cc2s1	?	?	16µM*	13µM*	-23%	14
O=[N+]([O-])c1ccc(N2CCc3ccccc3C2)cc1	nt	nt	nt	nt	34%	-102*
Cn1ncc(Cl)c1C(=O)N1CCN(c2ccc(Cl)c(Cl)c2)CC1	7%	?	-14%	-14%	28µM*	1
COc1ccccc1CN1CC(C(=O)NCc2nc3ccccc3n2C)CCC1=O (stereo not drawn)	1%	-15%	-14%	i	-6%	-64*
Cc1nn2c(NCc3ccccn3)cc(C(C)(C)C)nc2c1-c1ccccc1	nt	nt	nt	nt	?	-97*
O=C(O)c1ccc(S(=O)(=O)NC2CCCc3ccccc32)cc1 (stereo not drawn)	-7%	1%	-8%	i	-21%	7
COc1cccc(-c2nn(C)c3sc(C(=O)NCc4cc(OC)ccc4OC)cc23)c1	-33%[46.1 µM]	7%[46.1 µM]	-19%	-27%	?	-24
O=C(Nc1ccc(Cl)cc1)c1csc(C(O)c2cccc(OC(F)(F)F)c2)n1 (stereo not drawn)	nt	nt	nt	nt	nt	-36
CN(C)C(=O)[C@@H]1C[C@@H](Sc2nc3ccccc3[nH]2)CN1Cc1ccnc2ccccc12	nt	nt	0%	-3%	11%	nt
COc1ccccc1C(=O)N(Cc1cc2cccc(C)c2nc1N1CCC(O)CC1)C1CC1	nt	nt	5%	-14%	-7%	nt
N#Cc1cccc(NC(=S)Nc2ccccc2)c1	3%	?	-7%	-19%	10%	-68*
COc1cc(OC)cc(C(=O)NCC(=O)N2CC=C(c3ccccc3)CC2)c1	-7%	?	?	?	-10%	-5
CCOc1cc(CNCC2CCCO2)cc(Br)c1OCC(N)=O (stereo not drawn)	1%	?	nt	nt	-17%	-69*
Clc1ccc(/C=C/c2ccncc2)cc1Cl	nt	nt	?	4.5µM*	nt	nt
O=C(/C=C/c1ccc2c(c1)OCO2)c1ccc[nH]1	?	?	?	?	30%	-7
Cc1cccn2c(=O)cc(CSc3nnc(NC(=O)COc4ccc(F)cc4)s3)nc12	14%[46.1 µM]	nt	-5%	-1%	-16%	-24
NC(=O)c1nsc(C(=O)N(CCc2ccccc2)C(C(=O)NC2CCCC2)c2ccco2)c1N (stereo not drawn)	-20%	-23%	-15%	-3%	nt	-60*
CN(C)CCN(Cc1ccccc1)C(=O)c1[nH]c(C(F)(F)F)nc1-c1ccccc1	nt	nt	3%	7%	35µM*	-2
SMILES	Lassa entry inh	Marburg entry inh	VACV Venus inh	VACV mCherry inh	FMDV antiviral	HCMV inh
CN(C(=O)c1ccc2c(c1)N(Cc1cccc(Cl)c1)C(=O)c1ccccc1S2(=O)=O)C1CCCCC1	10µM*	nt	-2%	-3%	-4%	-79*
O=C(O)/C=C/C(=O)N1N=C(c2ccco2)CC1c1ccco1 (stereo not drawn)	?	?	-1%	-6%	-10%	12
c1ccc(CNc2nc3ccccc3c3nc(-c4ccccc4)nn23)cc1	nt	-11%[46.1 µM]	7%	-14%	-18%	-1
COc1ccccc1CNC(=O)C(=O)NCC(c1cccnc1)N1CCN(c2ccc(F)cc2)CC1 (stereo not drawn)	?	nt	-29%	-26%	-10%	-26
Oc1ccc(CN2CCCCC2)c2cccnc12	-65%	?	?	-34%	nt	-68*
Cc1ccn2c(=O)cc(COc3cccc(NC(=O)Nc4cccc(Cl)c4C)c3)nc2c1	-6%[46.1 µM]	nt	?	?	0%	-9
Cc1ccccc1C(=O)Nc1cccc(-c2nc3cccnc3s2)c1	-16%[46.1 µM]	5%[46.1 µM]	-9%	i	0%	-23
O=C1[C@H](Oc2ccccc2)[C@@H](c2ccccc2)N1c1ccncc1	nt	nt	?	-24%	16µM*	-6
O=C(CN1CCN(S(=O)(=O)N2CCOCC2)CC1)Nc1cc(Cl)ccc1Cl	nt	?	0%	10%	28µM*	-2
COc1ccc(CC(=O)Nc2nc(-c3ccncc3)cs2)cc1	?	?	-9%	-18%	-7%	-82*
COc1ccc(-c2[nH]c(-c3cccc(OC)c3)nc2SCC(=O)Nc2ccc3c(c2)OCO3)cc1	7.9µM*	-14%[46.1 µM]	-9%	-13%	5%	?
O=C(NCc1ccccn1)c1cc(-c2ccc(-c3ccccc3)cc2)nc2ccccc12	nt	0%	nt	nt	17%	-94*
CSCCC(NS(=O)(=O)c1ccc(Cl)cc1)C(=O)O (stereo not drawn)	7%[46.1 µM]	?	-9%	i	-8%	-9
COc1ccc2[nH]c(=O)c(CN(CC3CCCO3)C(=O)Nc3ccccc3OC)cc2c1 (stereo not drawn)	?	?	?	?	-25%	-1
COc1cccc2sc(Nc3nc4ccc(NC(C)=O)cc4s3)nc12	?	7.3µM*	-29%	i	-19%	-83*
Cc1ccc(CNC(=O)CSC2=Nc3ccccc3N=C(c3ccc(F)cc3)C2)cc1	12%[46.1 µM]	nt	-7%	-10%	0%	8
Cn1c(N)c(C(=O)COC(=O)c2ccccc2C(=O)c2ccc(Cl)c([N+](=O)[O-])c2)c(=O)n(C)c1=O	?	11µM*	?	?	?	nt
CSc1cccc(Nc2cc(C(=O)NCCCN(Cc3ccccc3)C(C)C)c3ccccc3n2)c1	?	nt	-25%	?	?	-104*
COc1cccc(CNC(=O)c2sc3nc(C)cc(C)c3c2-n2cccc2)c1OC	27%[46.1 µM]	?	-14%	-22%	2%	-3
COc1ccc(Nc2cc3c(cn2)cc(-c2cccnc2)n3C)cn1	nt	nt	nt	nt	nt	-18
CCOC(=O)CNC(=O)CSc1ncnc2c1cnn2-c1ccc(C)cc1	?	?	9%	4%	9%	-8
CC(C)c1nnc(NC(=O)c2c(O)c3cccc4c3n(c2=O)CCC4)s1	22%	-18%	-12%	-23%	-10%	-96*
O=C(NC1CCCc2c1cnn2-c1ccccc1F)c1ccccn1 (stereo not drawn)	nt	nt	nt	nt	-21%	-98*

Screens: PubChem BioAssay, National Center for Advancing Translational Sciences (NCATS)
